Source: ChEMBL document CHEMBL3988442, “University of Dundee, Small-Polar-MMV Screening Library” (2021)

Key:
[1] = molecular target: T1, Aspartate--tRNA(Asp/Asn) ligase (Mycobacterium tuberculosis (strain ATCC 25618 / H37Rv)) (UniProt P9WFW3); test: Assay for Asp RNA synthetase-1 from Mycobacterium tuberculosis; assay type: functional; design: scale not given: direction of the effect not stated beside the values; conditions: 30 µM; also: in the data most compounds retested in dose-response had high values
T1 sequence (whole entry): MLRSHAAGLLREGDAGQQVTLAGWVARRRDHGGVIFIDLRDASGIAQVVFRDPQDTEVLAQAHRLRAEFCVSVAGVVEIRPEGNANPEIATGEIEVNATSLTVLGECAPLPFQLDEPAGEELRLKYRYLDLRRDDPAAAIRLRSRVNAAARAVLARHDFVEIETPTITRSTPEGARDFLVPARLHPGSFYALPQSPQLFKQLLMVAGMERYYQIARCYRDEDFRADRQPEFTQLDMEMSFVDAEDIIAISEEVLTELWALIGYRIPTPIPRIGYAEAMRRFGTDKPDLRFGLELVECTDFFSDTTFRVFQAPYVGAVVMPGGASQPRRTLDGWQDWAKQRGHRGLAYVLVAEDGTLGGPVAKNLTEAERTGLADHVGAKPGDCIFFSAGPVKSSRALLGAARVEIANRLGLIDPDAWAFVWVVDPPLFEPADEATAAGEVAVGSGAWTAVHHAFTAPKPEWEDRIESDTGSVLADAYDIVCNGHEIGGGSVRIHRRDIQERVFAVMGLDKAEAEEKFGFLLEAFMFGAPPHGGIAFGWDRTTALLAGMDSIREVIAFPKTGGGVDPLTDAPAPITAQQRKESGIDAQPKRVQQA

[2] = molecular target: Shiga toxin 2 (Escherichia coli O157:H7) (UniProt P09385+P09386); test: E. coli 0.157:H7 Shiga Toxin SOP - stx2 screening assay; assay type: functional; design: scale not given: direction of the effect not stated beside the values; conditions: 30 µM

SMILES	Percent Effect [1]	Percent Effect [2]
CC(C)c1n[nH]c(C2CN(Cc3nnc(C4CC4)o3)CCO2)n1 (configuration not stated)	-2.26%	0.109%
O=C(NCc1cccnc1)C1CC(=O)N(CC2CC2)C1 (configuration not stated)	-3.29%	-8.28%
CN(Cc1cccc(F)c1)C(=O)CN1CCCC1CCc1ccccc1 (configuration not stated)	-1.52%	-33.4%
COc1ccc(-n2ccc(C(=O)NCCN3CCCCC3C)n2)cc1 (configuration not stated)	4.6%	-18.1%
O=C(CCC1CCCO1)NCc1ccnc(-n2cccn2)c1 (configuration not stated)	7.84%	21.6%
CCOC(=O)c1sc2ccsc2c1CN	-0.321%	42.1%
Cc1cc(C)c(CNC(=O)N(C)Cc2sccc2C)c(=O)[nH]1	2.05%	33.8%
CNS(=O)(=O)Cc1ccc(CNC(=O)c2cccc(C)n2)cc1	-1.85%	-5.04%
CC(NC(=O)N1CCCN(Cc2cccs2)CC1)c1cccnc1 (configuration not stated)	-7.21%	15.3%
COCc1cccc(NC(C)C(=O)N(C)Cc2ccccc2)c1 (configuration not stated)	-0.212%	-8.1%
O=C1CO[C@@H]2CN(S(=O)(=O)c3ccccc3)C[C@H]2N1CC1CC1	5.5%	-3.47%
Fc1ccc(-c2n[nH]cc2-c2ccnc(NCCN3CCCC3)n2)cc1	8.63%	-50.2%
Clc1ccc2cccnc2c1CN1CCCC(Cn2cncn2)C1 (configuration not stated)	-1.86%	-6.27%
Cc1csc(N2CCN(CCc3ccccn3)CC2C)n1 (configuration not stated)	-6.27%	-7.75%
O=C(CSc1ccc2c(c1)OCCO2)NS(=O)(=O)C1CCCCC1	1.67%	-14%
COc1ccccc1CC(=O)N1CCC(NCc2cc[nH]c2)CC1	-2.74%	-11.8%
COc1cc(C)nc(N2CCN(C(=O)CNC(C)(C)C)CC2)n1	-2.1%	-32.2%
O=S(=O)(Cc1ccccc1)NCC1CCN(c2cnccn2)CC1	2.52%	11.3%
Cn1cc(C(=O)NC2CCN(C(=O)NCC3CCSCC3)CC2)cn1	3.16%	-2.79%
O=C(CN1CCCC(O)C1)NC(=O)NCc1cccs1 (configuration not stated)	-0.0898%	-13.2%
Cc1nc(COC[C@@H]2CC[C@H]3[C@H](CCN3c3ncccn3)O2)cs1	1.87%	-14.4%
CCN1CC2(CC1=O)CN(Cc1ccco1)CCN(C(=O)N(C)C)C2 (configuration not stated)	-2.71%	-10.3%
Cc1ccc(NC(=O)c2n[nH]c(-n3cnnc3)n2)cc1C	4.15%	-18.5%

SMILES	Percent Effect [1]	Percent Effect [2]
CCN(CC1CCCO1)C(=O)Nc1ccc(F)cc1OC (configuration not stated)	-2.28%	-7.53%
CCn1cc(CN2CCc3nc(N4CCOCC4)nc(O)c3CC2)cn1	-1.83%	-19.4%
CC(C)c1nc2c(n1C)CCN(CC(=O)Nc1nccs1)C2	-1.5%	26%
COc1cccc(COCC(=O)N2CCCC(n3ccnc3C)C2)c1 (configuration not stated)	-4.19%	-2.47%
Cc1nn(C)c(N2CCOCC2)c1CNC1CCN(C(C)(C)C)CC1	-0.171%	1.07%
CN(C)C(=O)CS(=O)(=O)Cc1cc(Cl)c2c(c1)OCCCO2	4.36%	29.6%
CCn1c(N)nc2cc(C(=O)NCCc3ccccc3C)cnc21	7.33%	-69.2%
COc1ccccc1OCc1cc(C(=O)N2C[C@H](O)[C@@H](N(C)C)C2)n[nH]1	0.529%	-9.19%
COCCN(Cc1ccoc1)C(=O)c1cccnc1SC	1.65%	-0.408%
CCc1nccn1-c1cncc(C2CCCN2Cc2ccc(F)cc2)n1 (configuration not stated)	1.57%	-28.9%
Cc1nc(CN(C)C2CCN(CC(=O)NC3CCOCC3)C2)no1 (configuration not stated)	-1.22%	17.1%
CCOCC1CC2(CCN(C(=O)c3ccccn3)CC2)CO1 (configuration not stated)	0.961%	5.8%
Cn1cnc2c1CCN(Cc1cccc(OCC(N)=O)c1)C2	-4.08%	-24.5%
CCc1c(C)sc(NC(=O)CN2CCN(CC)CC2)c1C(=O)OC	-1.36%	-31.3%
COc1c(CNCc2cccc(CN(C)C)c2)c(C)nn1C	-1.85%	13.1%
Cc1ccc(N2CCC3(CCN(C(N)=O)CC3)CC2)nn1	2.03%	-2.18%
CN(C)C(=O)Cc1nc(CN2CCn3c(nnc3C3CC3)C2)cs1	-1.22%	10.2%
Cn1ccnc1CN1CCCN(C(=O)c2ccc3c(c2)COC3)CC1	0.393%	24.9%
COc1ccccc1NC(=O)NCC(O)(c1ccccc1)C1CC1 (configuration not stated)	-6.53%	-12.2%
Cc1ccc(C(=O)N2CCC3(CCC(=O)N(CC(N)=O)C3)CC2)c(O)c1	-0.585%	-12.4%
O=C(N1CCCC1)N1CCc2ncnc(C3CCOC3)c2CC1 (configuration not stated)	-0.956%	-10.8%
Cc1cc(CN2CCC(c3ccnn3CCO)CC2)no1	-1.46%	-16.1%
COCCN(C)C[C@@H]1CN(C(=O)c2cccc(C(F)(F)F)c2)C[C@@H]1CO	-4.52%	8.62%
